# Only a selection was taken, and the strongest signals are over-represented in it overall.
# Key:
# Test in all cases: glycan array binding signal (z-score within array); higher = stronger binding
# Conditions in all cases: glycan notation: IUPAC condensed, linker removed
# [1] = biological target: Fuc(a1-2)Gal(b1-3)GalNAc(b1-4)[Neu5Ac(a2-3)]Gal(b1-4)Glc
# How it was run: (§1)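 From the Consortium for Functional Glycomics database, 3228 arrays were curated, keeping only those whose protein sequence was available. Binding is given as a within-array Z-score averaged across arrays sharing a protein sequence and across linkers. Negative Z-scores can be read as non-binding.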
# Fuc(a1-2)Gal(b1-3)GlcNAc = biological target: Fuc(a1-2)Gal(b1-3)GlcNAc
# How it was run: as §1
# [2] = biological target: Fuc(a1-2)Gal(b1-3)GlcNAc(b1-2)Man(a1-3)[Fuc(a1-2)Gal(b1-3)GlcNAc(b1-2)Man(a1-6)]Man(b1-4)GlcNAc(b1-4)GlcNAc
# How it was run: as §1
# [3] = biological target: Fuc(a1-2)Gal(b1-3)[Fuc(a1-4)]GlcNAc(b1-3)[Fuc(a1-3)[Gal(b1-4)]GlcNAc(b1-6)]Gal(b1-4)Glc
# How it was run: as §1
# [4] = biological target: Fuc(a1-2)[Gal(a1-3)]Gal(b1-3)GlcNAc
# How it was run: as §1
# [5] = biological target: Fuc(a1-2)[Gal(a1-3)]Gal(b1-4)GlcNAc(b1-2)Man(a1-3)[Fuc(a1-2)[Gal(a1-3)]Gal(b1-4)GlcNAc(b1-2)Man(a1-6)]Man(b1-4)GlcNAc(b1-4)GlcNAc
# How it was run: as §1
# [6] = biological target: Fuc(a1-2)[GalNAc(a1-3)]Gal(b1-4)GlcNAc(b1-2)Man
# How it was run: as §1
# Fuc(b1-3)GlcNAc = biological target: Fuc(b1-3)GlcNAc
# How it was run: as §1
# Gal(b1-3)Gal = biological target: Gal(b1-3)Gal
# How it was run: as §1
# [7] = biological target: Gal(b1-3)[Fuc(a1-4)]GlcNAc(b1-2)Man(a1-3)[Gal(b1-3)[Fuc(a1-4)]GlcNAc(b1-2)Man(a1-6)]Man(b1-4)GlcNAc(b1-4)[Fuc(a1-6)]GlcNAc
# How it was run: as §1
# Gal(b1-4)Gal = biological target: Gal(b1-4)Gal
# How it was run: as §1
# Gal(b1-4)Glc6S = biological target: Gal(b1-4)Glc6S
# How it was run: as §1
# Gal(b1-4)GlcNAc = biological target: Gal(b1-4)GlcNAc
# How it was run: as §1
# [8] = biological target: Gal(b1-4)GlcNAc(b1-2)Man(a1-6)[Man(a1-3)]Man(b1-4)GlcNAc(b1-4)GlcNAc
# How it was run: as §1
# [9] = biological target: Gal(b1-4)GlcNAc(b1-2)[Gal(b1-4)GlcNAc(b1-6)]Man(a1-6)[Gal(b1-4)GlcNAc(b1-2)Man(a1-3)]Man(b1-4)GlcNAc(b1-4)[Fuc(a1-6)]GlcNAc
# How it was run: as §1
# [10] = biological target: Gal(b1-4)GlcNAc(b1-3)Gal(b1-4)GlcNAc(b1-3)GalNAc
# How it was run: as §1
# Gal6P(b1-4)GlcNAc = biological target: Gal6P(b1-4)GlcNAc
# How it was run: as §1
# Gal6S(b1-4)Glc6S = biological target: Gal6S(b1-4)Glc6S
# How it was run: as §1
# [11] = biological target: GalNAc(b1-3)Gal(a1-4)Gal(b1-4)GlcNAc
# How it was run: as §1
# GlcA(b1-6)Gal = biological target: GlcA(b1-6)Gal
# How it was run: as §1
# [12] = biological target: GlcNAc(a1-4)Gal(b1-4)GlcNAc(b1-3)Gal(b1-4)[Fuc(a1-3)]GlcNAc(b1-3)Gal(b1-4)[Fuc(a1-3)]GlcNAc
# How it was run: as §1
# [13] = biological target: GlcNAc(b1-2)[GlcNAc(b1-4)]Man(a1-3)[GlcNAc(b1-2)Man(a1-6)]Man(b1-4)GlcNAc(b1-4)GlcNAc
# How it was run: as §1
# [14] = biological target: GlcNAc(b1-2)[GlcNAc(b1-4)]Man(a1-3)[GlcNAc(b1-4)][GlcNAc(b1-2)[GlcNAc(b1-6)]Man(a1-6)]Man(b1-4)GlcNAc(b1-4)GlcNAc
# How it was run: as §1
# [15] = biological target: GlcNAc(b1-4)GlcNAc(b1-4)GlcNAc
# How it was run: as §1
# [16] = biological target: GlcNAc(b1-4)GlcNAc(b1-4)GlcNAc(b1-4)GlcNAc(b1-4)GlcNAc(b1-4)GlcNAc
# How it was run: as §1
# [17] = biological target: Man(a1-2)Man(a1-2)Man(a1-3)Man
# How it was run: as §1
# [18] = biological target: Man(a1-2)Man(a1-2)Man(a1-6)[Man(a1-3)]Man
# How it was run: as §1
# Man(a1-2)Man(a1-3)Man = biological target: Man(a1-2)Man(a1-3)Man
# How it was run: as §1
# [19] = biological target: Man(a1-2)Man(a1-3)[Man(a1-2)Man(a1-6)]Man
# How it was run: as §1
# [20] = biological target: Man(a1-2)Man(a1-3)[Man(a1-2)Man(a1-6)]Man(a1-6)[Man(a1-2)Man(a1-2)Man(a1-3)]Man
# How it was run: as §1
# [21] = biological target: Man(a1-2)Man(a1-3)[Man(a1-2)Man(a1-6)]Man(a1-6)[Man(a1-2)Man(a1-2)Man(a1-3)]Man(b1-4)GlcNAc(b1-4)GlcNAc
# How it was run: as §1
# [22] = biological target: Man(a1-2)Man(a1-3)[Man(a1-6)]Man(a1-6)[Man(a1-2)Man(a1-3)]Man(b1-4)GlcNAc(b1-4)GlcNAc
# How it was run: as §1
# [23] = biological target: Man(a1-2)Man(a1-6)[Man(a1-3)]Man(a1-6)[Man(a1-2)Man(a1-2)Man(a1-3)]Man
# How it was run: as §1
# [24] = biological target: Man(a1-2)Man(a1-6)[Man(a1-3)]Man(a1-6)[Man(a1-2)Man(a1-2)Man(a1-3)]Man(b1-4)GlcNAc(b1-4)GlcNAc
# How it was run: as §1
# [25] = biological target: Man(a1-3)[Man(a1-6)]Man(a1-6)[Man(a1-2)Man(a1-3)]Man(b1-4)GlcNAc(b1-4)GlcNAc
# How it was run: as §1
# [26] = biological target: Neu5Ac(a2-6)Gal(b1-4)GlcNAc(b1-2)Man(a1-3)[Gal(b1-4)GlcNAc(b1-2)Man(a1-6)]Man(b1-4)GlcNAc(b1-4)GlcNAc
# How it was run: as §1
# [27] = biological target: Neu5Ac(a2-6)Gal(b1-4)GlcNAc(b1-2)Man(a1-6)[Man(a1-3)]Man(b1-4)GlcNAc(b1-4)GlcNAc
# How it was run: as §1
# [28] = biological target: Neu5Ac(a2-6)Gal(b1-4)GlcNAc(b1-3)Gal(b1-3)GlcNAc
# How it was run: as §1
# [29] = biological target: Neu5Ac(a2-6)Gal(b1-4)GlcNAc(b1-6)[Gal(b1-3)]GalNAc
# How it was run: as §1
# [30] = biological target: Neu5Ac(a2-6)Gal(b1-4)GlcNAc6S
# How it was run: as §1
# Neu5Ac(a2-6)GalNAc = biological target: Neu5Ac(a2-6)GalNAc
# How it was run: as §1
# [31] = biological target: Neu5Ac(a2-6)GlcNAc(b1-4)GlcNAc
# How it was run: as §1
# Neu5Gc(a2-3)Gal(b1-4)Glc = biological target: Neu5Gc(a2-3)Gal(b1-4)Glc
# How it was run: as §1
binder,measurement,setting,value
Microvirin-2 (Microcystis aeruginosa) (protein) MPNFSHTCSSINYDPDSTILSAECQARDGEWLPTELRLSDHIGNIDGELQFGDQNFQETCQDCHLEFGDGEQSVWLVCTCQTMDGEWKSTQILLDSQIDNNDSQLEIGGSMPNFSHTCSSINYDPDSTILSAECQARDGEWLPTELRLSDHIGNIDGELQFGDQNFQETCQDCHLEFGDGEQSVWLVCTCQTMDGEWKSTQILLDSQIDNNDSQLEIG,glycan array binding signal (z-score),[1],-0.133
same,glycan array binding signal (z-score),Fuc(a1-2)Gal(b1-3)GlcNAc,-0.139
same,glycan array binding signal (z-score),[2],0.021
same,glycan array binding signal (z-score),[3],-0.137
same,glycan array binding signal (z-score),[4],-0.138
same,glycan array binding signal (z-score),[5],-0.113
same,glycan array binding signal (z-score),[6],-0.138
same,glycan array binding signal (z-score),Fuc(b1-3)GlcNAc,-0.137
same,glycan array binding signal (z-score),Gal(b1-3)Gal,-0.144
same,glycan array binding signal (z-score),[7],0.648
same,glycan array binding signal (z-score),Gal(b1-4)Gal,-0.143
same,glycan array binding signal (z-score),Gal(b1-4)Glc6S,-0.134
same,glycan array binding signal (z-score),Gal(b1-4)GlcNAc,-0.131
same,glycan array binding signal (z-score),[8],-0.141
same,glycan array binding signal (z-score),[9],-0.131
same,glycan array binding signal (z-score),[10],0.024
same,glycan array binding signal (z-score),Gal6P(b1-4)GlcNAc,-0.134
same,glycan array binding signal (z-score),Gal6S(b1-4)Glc6S,-0.128
same,glycan array binding signal (z-score),[11],-0.131
same,glycan array binding signal (z-score),GlcA(b1-6)Gal,-0.139
same,glycan array binding signal (z-score),[12],-0.031
same,glycan array binding signal (z-score),[13],-0.139
same,glycan array binding signal (z-score),[14],-0.141
same,glycan array binding signal (z-score),[15],-0.14
same,glycan array binding signal (z-score),[16],-0.135
same,glycan array binding signal (z-score),[17],5.28
same,glycan array binding signal (z-score),[18],9.44
same,glycan array binding signal (z-score),Man(a1-2)Man(a1-3)Man,4.43
same,glycan array binding signal (z-score),[19],7.03
same,glycan array binding signal (z-score),[20],6.69
same,glycan array binding signal (z-score),[21],3.1
same,glycan array binding signal (z-score),[22],5.79
same,glycan array binding signal (z-score),[23],6.04
same,glycan array binding signal (z-score),[24],13.3
same,glycan array binding signal (z-score),[25],7.25
same,glycan array binding signal (z-score),[26],-0.142
same,glycan array binding signal (z-score),[27],-0.143
same,glycan array binding signal (z-score),[28],-0.123
same,glycan array binding signal (z-score),[29],-0.107
same,glycan array binding signal (z-score),[30],-0.142
same,glycan array binding signal (z-score),Neu5Ac(a2-6)GalNAc,-0.133
same,glycan array binding signal (z-score),[31],-0.135
same,glycan array binding signal (z-score),Neu5Gc(a2-3)Gal(b1-4)Glc,-0.12
